The text below walks through data of PubChem BioAssay AID743279 (National Center for Advancing Translational Sciences (NCATS), 2014).

In all, about 360,000 compounds went through this assay and about 17,000 (4.7%) were called active. Another 5% or so got no clear call; they are omitted. No stated cut-off is given here; in the data, active means activity change below about -50%; inconclusive means mostly about -30% to -49%; inactive means weaker than that. For the sample, actives were picked, then their nearest neighbours and some compounds at random.
On the % scale 0 is the no-effect control and ±100 the full control effect.

A short description of this assay: qHTS for Inhibitors of Inflammasome Signaling: IL-1-beta AlphaLISA Primary Screen. As to conditions: THP-1 LPS/ATP IL-1B secretion, 16 h; at 57.5 µM, active compounds read low. The gist of the method:
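Secreted IL-1B measured by AlphaLISA bead assay after 16 h compound exposure of THP-1 cells; compounds (final up to 57.5 uM) added 1 h before LPS (250 ng/mL) and ATP (1.25 mM) stimulation; lower signal means less secretion.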
A general note: qHTS replaces the single test concentration by a dilution series.
In the case of `Cn1cnc(S(=O)(=O)N2C[C@@H](O)COC[C@@H]3O[C@H](CC(=O)NC4CCC4)CC[C@H]32)c1`, the activity change was 3.76% (inactive).
In the case of `CCOc1ccc(C(=O)Nc2c3c(nn2-c2ccccc2)CS(=O)(=O)C3)cc1`, the activity change was 12.2% (inactive).
Take `CCn1ncc(C2=NOC(C(=O)N3CCN(c4ccccc4)CC3)C2)c1C` (stereo not given): the activity change is 3.63% (inactive).
The value for `CN(CC(=O)Nc1c(Cl)cccc1Cl)C(=O)CNC(=O)C1CCCCC1` was “inactive”; that for `CCOC(=O)C1=C(C)N=c2s/c(=C\C(=O)OC)c(=O)n2C1c1ccc(OC)cc1` (stereo not given) was 10.3% (inactive).
The value for `c1ccc(C2c3[nH]c4ccccc4c3CCN2Cc2cccn2-c2cccnc2)nc1` (stereo not given) was 47.2% (inactive); that for `CC(=O)O[C@]1(C(C)=O)CC[C@H]2[C@@H]3C=C(C)C4=CC(=O)CC[C@]4(C)[C@H]3CC[C@@]21C` was -10.2% (inactive); that for `O=C1NC(c2ccccc2)Cc2ccncc21` (stereo not given) was -2.81% (inactive).
The value for `CN1CCN(c2ccc(NC(=O)c3cc(Cl)c4c(c3)OCCO4)cc2)CC1` was -19% (inactive); that for `COc1ccc(-c2nn3c(-c4ccccc4)nnc3s2)cc1OC` was -54.1% (active).
Consider `O=C(NCC(F)(F)F)c1ccc(S(=O)(=O)NCCc2ccc3c(c2)OCCO3)cc1`, for which the activity change was -14.1% (inactive).
The value for `CCOc1cccc(/C=C/c2ccc3ccccc3n2)c1OC(C)=O` was -92% (active).
For `CCCCc1nc(SCC(=O)Nc2nnc(C(C)C)s2)n[nH]1` the value was 10.5% (inactive); for `Cc1[nH]c2ccccc2c1C(=O)c1cc([C@H](NC(=O)OC(C)(C)C)C(C)C)sc1N`, -6.92% (inactive); for `COc1ccc(CN2CCC(C)(Oc3cccc(F)c3)C2)c2ccccc12` (stereo not given), 6.61% (inactive).
As for `COCCNC(=O)C1CCCN(Cc2ccccc2Cl)CC1` (stereo not given), the activity change was 21.5% (inactive).
Consider `COC(=O)C[C@H]1C[C@@H]2c3cc(NC(=O)Nc4ccccc4)ccc3O[C@@H]2[C@@H](CO)O1`, for which the activity change was 9.89% (inactive).
Take `Cc1cccc(-c2noc(-c3ccc(F)cc3)n2)c1`: the activity change is 19.9% (inactive).
Consider `Cc1ccc2c(c1)C1CN(C)CCC1N2C(=O)c1ccccc1NS(=O)(=O)c1ccc(F)cc1C` (stereo not given), for which the activity change was 5.7% (inactive).
For `CC(C)(C)OC(=O)NC(Cc1ccccc1)C(=O)NC(CSC1CCCCO1)C(=O)NN` (stereo not given) the value was -12% (inactive); for `FC(F)Oc1ccccc1NC(=S)Nc1cccc(Cl)c1Cl`, 23.7% (inactive).
For `Cc1ccc(OCC(=O)Nc2ccc(NC(=O)c3cccs3)cc2)c(C)c1` the value was -1.3% (inactive).
For `COc1ccc(C(=O)C(C)OC(=O)c2cccc(S(=O)(=O)Nc3c(C)n(C)n(-c4ccccc4)c3=O)c2)cc1` (stereo not given) the value was -73.2% (active).
In the case of `O=C(CN1CCN(c2ncc(C(F)(F)F)cc2Cl)CC1)Nc1ccc2c(c1)OCO2`, the activity change is -50.6% (active).
The value for `O=C(NC(=O)c1cc(OCC(F)(F)F)ccc1OCC(F)(F)F)Nc1ccccc1` was -63.5% (active).
